In all, about 69,000 compounds went through this assay and about 950 (1.4%) showed an effect of 50% or more. The sample as a whole holds a higher share of strong results than the screen did.
Test system: Mycobacterium tuberculosis
Experiment: Cornell M. t heat shock assay; note: in the data most compounds retested in dose-response had high values
Format: functional, organism-based
Set-up: dose or concentration left out as unconfirmed

SMILES | Percent Effect [%]
CC(C)C(C)NC(=O)c1ncn2c1CN(C)S(=O)(=O)c1ccccc1-2.O=C(O)C(F)(F)F (stereo unspecified) | -5.107
COCCN(C)Cc1cc(Cl)ccc1OCC(O)CN1CCCCCC1 (stereo unspecified) | 4.611
CS(=O)(=O)N1CC(=O)N(CCCc2ccccc2)CC(O)C1 (stereo unspecified) | -9.009
CCN(CC)Cc1cn2c(n1)CN(Cc1c(C)noc1C)CC2.O=C(O)C(F)(F)F.O=C(O)C(F)(F)F | -4.28
Cc1ccc(C(=O)N2CCc3c(CNc4ncccn4)cncc3C2)o1.Cl | -7.52
CCN(Cc1cccc2c1OCO2)CC1CCCO1 (stereo unspecified) | -23.06
COCCN1CCOCC12CCN(C(=O)c1ccoc1)CC2.O=C(O)C(F)(F)F | -24.79
Cc1ccc(C(=O)N2CCC3(CCN3Cc3ccc(F)cc3)C2)cn1.O=C(O)C(F)(F)F (stereo unspecified) | 99.27
COCCN1C(=O)CC(N2CCN(c3ccccc3)CC2)C1=O (stereo unspecified) | 12.72
CC(=O)N1N=C(c2ccccc2)OC1C(=O)NCCc1ccc(O)cc1 (stereo unspecified) | 53.53
O=C(c1ccccc1)N1CC[C@H]2C[C@H](c3nnc(C4CC4)o3)O[C@@H]2C1 | 57.91
Cc1cc(NCCCC(F)(F)F)n2nc(C)cc2n1 | 87.73
Clc1ccccc1C1(c2ccnc(-c3ncccn3)n2)CCNCC1 | -0.2715
Cc1ccc(C(C)NC(=O)Cc2c(C)nc3cc(=O)[nH]n3c2C)s1 (stereo unspecified) | 66.66
CC(C)CC(NCc1cscn1)c1ccccn1 (stereo unspecified) | 27.38
Cl.c1cnc(Nc2cc(CCC3CCCNC3)ccn2)cn1 (stereo unspecified) | 5.615
c1ccc(-c2nnc(CN3C[C@@H]4CC[C@H](C3)N(CC3CCC3)C4)o2)cc1 | 64.4
Cn1cc(-c2csc(N3CCCCCC3)n2)cn1 | 70.2
Cc1ccc(C)c(-n2cc(CN3CCOCC3)c(-c3ccccc3)n2)c1 | 9.683
Cc1nn(C)cc1CN(Cc1ccccn1)Cc1ccccc1Cl | 53.11
Cl.O=C(N[C@@H]1CN[C@H]2CCCO[C@H]21)c1cnccn1 | -42.37
CCCn1cc(-c2cc(-c3ccoc3)c(C#N)c(N)n2)c(C)n1 | 75.39
Cc1noc(C)c1CN1C[C@@H]2COC[C@@H](C(=O)N3CCCCO3)[C@@H]2C1.O=C(O)C(F)(F)F | -3.514

SMILES | Percent Effect [%]
Cc1ccc(N2CC[C@@H]3[C@@H]2CCN3Cc2ccsc2)nn1.O=C(O)C(F)(F)F.O=C(O)C(F)(F)F | -10.53
Cc1cnn(CC2CCCN2CC(=O)NC2CCOCC2)c1 (stereo unspecified) | -0.7823
Cc1cc(NC(=O)CCc2ccsc2)n(C)n1 | 89.31
Cn1ccnc1CN1CCCCC1c1nc(-c2ccccc2)no1 (stereo unspecified) | 51.73
Cn1ncc2c(=O)[nH]c(CN3CCCC3c3ccsc3)nc21 (stereo unspecified) | -12.54
NC(=O)N1CCC2(CCN(C(=O)c3cccnc3)CC2)C1.O=C(O)C(F)(F)F | -5.676
Br.O=C(CN(C1=NCCCC1)c1ccccc1)c1ccccc1 | -38.94
Cc1ccnc(N2CCCC(c3noc(C(C)C)n3)C2)n1 (stereo unspecified) | 12.21
Cc1cccc(C)c1CCNC(=O)N1CCCC2(C1)OCCO2 | 5.49
COc1ccc(C(=O)N2CC(=O)N(Cc3cccs3)CC(O)C2)cc1 (stereo unspecified) | 14.04
CCN(Cc1ccncc1)c1cc(C2CCNCC2)nc(C)n1 | -13.1
COc1ccc(CN(C)C(=O)c2nnc(CN(C)C)o2)cc1 | -15.5
Cc1ccc(CN2CCC3(CC2)C(=O)Nc2ccccc23)s1.O=C(O)C(F)(F)F | 0.7618
O=C(CN1CCCCC1Cn1cncn1)Nc1ccncc1 (stereo unspecified) | -9.468
COCCN(C/C=C/c1ccccc1)Cc1[nH]cnc1C | -1.061
CN1C[C@H]2C[C@H](C(=O)Nc3cccnc3)[C@@H](C1)O2 | -0.0821
CCOCC1CN(Cc2ccccn2)Cc2nn(CC3CC3)cc21.O=C(O)C(F)(F)F.O=C(O)C(F)(F)F (stereo unspecified) | -24.37
COc1cccc(-c2nc(CNCCn3cccn3)cs2)c1 | 90.69
O=C(Cn1cccc2cc(-c3ccc(F)cc3)nc1-2)N1CCC(O)CC1 | -13.39
O=C(Nc1ccccn1)c1csc(NC2CCCC2)n1 | 105.9
Cc1ccc2c(c1)OCCCC2NCc1nccn1Cc1ccccc1 (stereo unspecified) | 101.1
COc1ccncc1NCc1ccsc1 | -12.4
COc1ccc2[nH]cc(C(=O)N3CC[C@H](CO)[C@@H](O)C3)c(=O)c2c1 | -0.5763

SMILES | Percent Effect [%]
CCn1nc(C)c(CN(C)S(=O)(=O)c2cnn(C)c2)c1C | 0.2173
Cl.Fc1cccc(CN2CCC(c3cc4ncccc4cn3)CC2)c1F | 102.4
COCCN1CCC2(C1)c1ccccc1S(=O)(=O)N2C.O=C(O)C(F)(F)F (stereo unspecified) | 24.71
O=C(C1CC(F)(F)C1)N1C[C@@H]2CN(CC3CC3)CCO[C@@H]2C1.O=C(O)C(F)(F)F | -22.01
CCOCC(=O)Nc1ncn(Cc2cccc(Br)c2)n1 | -16.14
CC(C)Nc1ncnc2c1CCN(C(=O)[C@H]1CCCO1)CC2 | -13.05
Cc1ccc(N2CCN(C(=O)CN3C[C@@H]4CC[C@H]3C4)CC2=O)cc1 | -8.228
CN(C)C[C@@H]1CN(C2CCN(c3ccccc3Cl)CC2)C[C@@H]1CO | -0.06241
CN(C)Cc1cc(C2CCN(C(=O)C3CCCNC3)CC2)nn1C.Cl (stereo unspecified) | -6.1
CC(NC(=O)NCCCN1CCCC1)c1nncn1C (stereo unspecified) | -5.961
Cc1cc(N2CCCC2Cn2nc(C)cc2C)n2ncnc2n1 (stereo unspecified) | 11.78
Cn1cc(-c2nc(CNCCn3cccn3)cs2)cn1 | -4.068
Cc1cc(=O)[nH]c(-n2nc(C)c(CCC(=O)NCc3ccco3)c2C)n1 | 61.79
CCS(=O)(=O)N1CCOC2(CCCN(Cc3ccccn3)C2)C1.O=C(O)C(F)(F)F (stereo unspecified) | 2.925
Cl.O=C(c1cccc(F)c1)N1CCCC1c1ncc2c(n1)CCNC2 (stereo unspecified) | -29.7
Cc1sc2nc(CCN)nc(N3CCS(=O)(=O)CC3)c2c1C | 12.97
Cc1cc(=O)[nH]c(-n2nc(C)c(CCC(=O)Nc3nc(C)cs3)c2C)n1 | 95.61
CCC(=O)N1CCC2(CC1)C(=O)N(Cc1cccnc1)CCN2C.O=C(O)C(F)(F)F.O=C(O)C(F)(F)F | -1.837
COCCN1CCC2(CC1)CC(NC(=O)COC)c1ccccc1O2.O=C(O)C(F)(F)F (stereo unspecified) | -4.974
Cc1ccc(C(N)c2cccc(S(C)(=O)=O)c2)c(C)c1.Cl (stereo unspecified) | 1.87
CCn1nc(C)c(CN(CCOC)Cc2ccccn2)c1C | -2.912
CN1Cc2cnn(CC3CCCC3)c2C(COCC2CC2)C1.O=C(O)C(F)(F)F.O=C(O)C(F)(F)F (stereo unspecified) | -36.29
Cc1cccc(CN2CCO[C@H]3[C@@H](OCc4ccncc4)CC[C@@H]32)n1.O=C(O)C(F)(F)F.O=C(O)C(F)(F)F.O=C(O)C(F)(F)F | -9.598

SMILES | Percent Effect [%]
FC1(F)CCN(Cc2ccccn2)CC12CCN(c1cccnc1)C2.O=C(O)C(F)(F)F.O=C(O)C(F)(F)F.O=C(O)C(F)(F)F (stereo unspecified) | -10.62
Cn1c2ncccc2c(=O)n1CC(=O)NCCC1=CCCCC1 | -2.25
O=C(O)C(F)(F)F.O=C(c1ccno1)N1CCc2ncnc(-c3ccncc3)c2CC1 | 1.058
CC(C)NC(=O)[C@H]1C[C@@H]2CN(C(=O)NCCc3ccccc3)C[C@H]1O2 | -3.811
O=C(O)C(F)(F)F.O=C(O)C(F)(F)F.O=C(O)C(F)(F)F.c1cnn(C[C@@H]2C[C@@H]3CN(CC4CC4)CC[C@@H]3N2c2nccs2)c1 | -5.195
CN(C)[C@@H]1CCN(C(=O)c2ccsc2)[C@H]1Cc1cccnc1.O=C(O)C(F)(F)F.O=C(O)C(F)(F)F | -16.81
c1cn(Cc2ccc(N3CCCN(C4CCCC4)CC3)nc2)cn1 | 1.871
Cc1nc(CCN)cc(N2CCOc3ccc(Cl)cc3C2)n1 | 51.61
Cl.NC(=O)C1CNCCN1C(=O)COc1ccccc1 (stereo unspecified) | -11.48
COCC(=O)N1CCCCC1c1ccnc(Nc2cnccn2)n1 (stereo unspecified) | -6.25
CCOCC1CN(c2ccncn2)Cc2cnn(CC3CC3)c21.O=C(O)C(F)(F)F.O=C(O)C(F)(F)F (stereo unspecified) | -24.31
Cc1ccc(C(=O)N2CC[C@@H]3CN(C4CCOCC4)CCO[C@@H]3C2)o1.O=C(O)C(F)(F)F | 5.788
O=C(O)C(F)(F)F.O=C(c1cnccn1)N1C[C@@H](OCc2cccnc2)[C@H]2OCCC[C@H]21 | -23.96
Cc1cc(NCc2cccc(C#N)c2)ccc1C(N)=O | -8.044
CCc1cc(C(F)(F)F)n2nc(C3CCCN3C3CCSCC3)cc2n1.O=C(O)CC(O)(CC(=O)O)C(=O)O (stereo unspecified) | 5.555
COC1CCN(C(=O)CC2CCCC2)CC(=O)N(C)c2ccccc21 (stereo unspecified) | 27.7
CNc1cncc(C2CCCN2Cc2ccccn2)n1 (stereo unspecified) | -4.503
CC(NCCN1CCC(N(C)C)CC1)c1ccc(F)cc1N(C)C (stereo unspecified) | -14.59
O=C(O)C(F)(F)F.O=C(O)C(F)(F)F.c1cnn(Cc2nnc3n2CCCN(Cc2ccsc2)C3)c1 | -42.35
Cc1nc(NC(C)C)nc2c1CN(Cc1cccs1)CC2 | 99.87
CC(C)(C)c1cn2c(n1)C(CNCc1cnn3ccccc13)CCC2 (stereo unspecified) | 15.66
CC(C)Nc1nc(C(=O)Nc2ccccn2)cs1 | 9.074

— ChEMBL document CHEMBL3988442, “University of Dundee, Small-Polar-MMV Screening Library” (2021)
